Among the data in PubChem BioAssay are outcome, potentiation and inhibition values, retold here.

Each structure is given as a SMILES string. For part of these data: Results with a measured potency or affinity are listed apart. The source made the active and inactive calls.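 Rule for the calls, unless noted: active = membrane potential signal rise above negative control mean plus 3 SD in both duplicates, also active in the earlier TRPC4 screen; inactive = the rest.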

Broadly, the inhibition is how much of the control response was suppressed.

In experiment [1] the test system is TRPC4 beta (transient receptor potential cation channel C4), mouse. Description: activators of mouse TRPC4 channel, confirmation, cell-based, Fluo4 calcium, HEK293 TRPC4beta/mu-opioid, duplicates, 10 µM (AID 2426;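 active = fluorescence ratio normalized to control raised more than 50% in primary screen plus both repeat runs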). The note with it: Fluo4 calcium fluorescence, at 10 µM; active compounds read high.
The test system of experiment [2] is transient receptor potential cation channel C4 beta (TRPC4), mouse. Kind of experiment: activators of mouse TRPC4 channel, confirmation, cell-based, second round, Fluo4, HEK293 TRPC4beta/mu-opioid, 1 µM (AID 2461;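 active = primary screen active and over 50% activation in each of two duplicate runs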). Particulars: Fluo4 calcium fluorescence, at 1 µM; active compounds read high.
The test system of experiment [3] is TRPC4 (transient receptor potential cation channel C4 beta), mouse. Kind of experiment: positive allosteric modulators of mouse TRPC4, confirmation, cell-based, second round, Fluo-4, HEK293 TRPC4beta/mu-opioid, 1 µM (AID 2554;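 active = primary screen hit whose fluorescence ratio, in both repeats, exceeds the weak agonist control mean by 3 SD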). The note with it: DAMGO EC20, Fluo-4 calcium flux, at 1 µM; active compounds read high. (In general: Calcium assays in cells follow changes in intracellular calcium, usually with a dye or a luminescent sensor.)

Experiment [4] relates to TRPC4 beta (transient receptor potential cation channel C4), mouse. Kind of experiment: positive allosteric modulators of mouse TRPC4, confirmation, cell-based, Fluo-4, HEK293 TRPC4beta/mu-opioid (AID 2555;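 active = primary screen hit whose calcium fluorescence ratio, in both repeats, exceeds the weak agonist control mean by 3 SD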). The note with it: DAMGO EC20, Fluo-4 calcium flux, at 10 µM; active compounds read high.
The target in experiment [5] is Short transient receptor potential channel 4 (Mus musculus) (UniProt Q9QUQ5). Description: inhibitors of mouse TRPC4 channel, confirmation, cell-based, Fluo4, HEK293 TRPC4beta/mu-opioid (AID 2636;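 active = calcium signal cut by more than 3 SD below the full-agonist control yet still positive, in both repeats and the earlier primary screen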). The note with it: DAMGO, Fluo4 calcium flux, at 10 µM; active compounds read high.
Short transient receptor potential channel 4 (Mus musculus), sequence (Q9QUQ5 whole entry, looked up): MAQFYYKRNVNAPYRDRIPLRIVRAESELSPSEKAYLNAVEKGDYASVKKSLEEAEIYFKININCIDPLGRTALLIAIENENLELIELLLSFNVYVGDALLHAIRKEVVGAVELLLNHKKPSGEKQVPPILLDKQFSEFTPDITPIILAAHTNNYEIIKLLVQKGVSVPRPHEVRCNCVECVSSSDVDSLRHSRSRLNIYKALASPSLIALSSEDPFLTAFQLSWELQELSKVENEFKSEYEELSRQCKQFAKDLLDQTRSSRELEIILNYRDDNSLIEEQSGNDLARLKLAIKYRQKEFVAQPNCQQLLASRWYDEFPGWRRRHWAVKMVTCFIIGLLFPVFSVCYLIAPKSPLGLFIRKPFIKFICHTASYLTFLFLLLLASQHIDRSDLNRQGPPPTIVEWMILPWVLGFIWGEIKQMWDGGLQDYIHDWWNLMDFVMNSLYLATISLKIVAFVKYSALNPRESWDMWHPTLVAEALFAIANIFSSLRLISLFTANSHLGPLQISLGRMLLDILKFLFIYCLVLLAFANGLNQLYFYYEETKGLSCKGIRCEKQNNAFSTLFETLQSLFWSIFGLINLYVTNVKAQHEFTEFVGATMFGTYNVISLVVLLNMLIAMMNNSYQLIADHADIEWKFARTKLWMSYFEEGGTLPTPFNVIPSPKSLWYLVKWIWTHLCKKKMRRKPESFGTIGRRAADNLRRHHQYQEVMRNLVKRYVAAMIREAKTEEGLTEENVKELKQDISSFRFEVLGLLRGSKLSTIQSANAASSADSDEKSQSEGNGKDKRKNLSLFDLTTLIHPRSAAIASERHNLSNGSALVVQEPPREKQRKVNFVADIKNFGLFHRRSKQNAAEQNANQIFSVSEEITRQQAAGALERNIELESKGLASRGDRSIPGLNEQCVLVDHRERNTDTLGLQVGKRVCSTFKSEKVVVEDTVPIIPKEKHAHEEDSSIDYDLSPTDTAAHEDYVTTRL
For experiment [6] the target is unchanged. Kind of experiment: inhibitors of mouse TRPC4 channel, confirmation, cell-based, second round, Fluo4, HEK293 TRPC4beta/mu-opioid, 1 µM (AID 2637;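 active = calcium signal ratio cut to more than 3 SD under the fully stimulated control mean yet still positive, in both repeats and the primary screen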;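 for inhibition: percent of integrated ratio relative to wells lacking test compound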). Particulars: Fluo4 calcium flux, DAMGO, at 1 µM; active compounds read high.
Experiment [7] has the same target. Kind of experiment: mouse TRPC4 channel activators, dose response, cell-based, HEK293 TRPC4/mu-opioid, Fluo-4 calcium (AID 434937;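 active = primary screen activator hit with a dose response curve and TRPC4 channel activation at any tested dose; inactive = no activation, no dose response, or not a primary hit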).
For experiment [8] the target is unchanged. Description: TRPC4 positive allosteric modulators, dose response, cell-based, HEK293 TRPC4/mu-opioid, Fluo-4 calcium, EC20 DAMGO (AID 434941;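 active = earlier screen potentiator hit that boosts the TRPC4 ion channel at some dose, with a dose response; inactive = no potentiation, no dose response, or not a prior hit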;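 note: calcium entry triggered by an EC20 dose of DAMGO at the co-expressed mu-opioid receptor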).
The target is the same in experiment [9]. Kind of experiment: mouse TRPC4 channel inhibitors, dose response, cell-based, HEK293 TRPC4/mu-opioid, Fluo-4 calcium (AID 434942;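 active = primary screen inhibitor hit that blocks the TRPC4 channel at some tested dose, yielding a dose curve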).
In experiment [10] the target is Short transient receptor potential channel 6 (Mus musculus) (UniProt Q61143). Kind of experiment: inhibition of mouse TRPC6 channel, confirmation, selectivity assay for TRPC4 inhibitor project, cell-based, HEK293, membrane potential dye, duplicate (AID 434948;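 active = active in primary screen and both duplicates, each dropping signal beyond three positive-control SD with fluorescence still positive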). Particulars: HEK293 TRPC6, membrane potential dye fluorescence, at 10 µM, stimulated with maximal-effect acetylcholine; active compounds read high.
Short transient receptor potential channel 6 (Mus musculus), sequence (Q61143 whole entry, looked up): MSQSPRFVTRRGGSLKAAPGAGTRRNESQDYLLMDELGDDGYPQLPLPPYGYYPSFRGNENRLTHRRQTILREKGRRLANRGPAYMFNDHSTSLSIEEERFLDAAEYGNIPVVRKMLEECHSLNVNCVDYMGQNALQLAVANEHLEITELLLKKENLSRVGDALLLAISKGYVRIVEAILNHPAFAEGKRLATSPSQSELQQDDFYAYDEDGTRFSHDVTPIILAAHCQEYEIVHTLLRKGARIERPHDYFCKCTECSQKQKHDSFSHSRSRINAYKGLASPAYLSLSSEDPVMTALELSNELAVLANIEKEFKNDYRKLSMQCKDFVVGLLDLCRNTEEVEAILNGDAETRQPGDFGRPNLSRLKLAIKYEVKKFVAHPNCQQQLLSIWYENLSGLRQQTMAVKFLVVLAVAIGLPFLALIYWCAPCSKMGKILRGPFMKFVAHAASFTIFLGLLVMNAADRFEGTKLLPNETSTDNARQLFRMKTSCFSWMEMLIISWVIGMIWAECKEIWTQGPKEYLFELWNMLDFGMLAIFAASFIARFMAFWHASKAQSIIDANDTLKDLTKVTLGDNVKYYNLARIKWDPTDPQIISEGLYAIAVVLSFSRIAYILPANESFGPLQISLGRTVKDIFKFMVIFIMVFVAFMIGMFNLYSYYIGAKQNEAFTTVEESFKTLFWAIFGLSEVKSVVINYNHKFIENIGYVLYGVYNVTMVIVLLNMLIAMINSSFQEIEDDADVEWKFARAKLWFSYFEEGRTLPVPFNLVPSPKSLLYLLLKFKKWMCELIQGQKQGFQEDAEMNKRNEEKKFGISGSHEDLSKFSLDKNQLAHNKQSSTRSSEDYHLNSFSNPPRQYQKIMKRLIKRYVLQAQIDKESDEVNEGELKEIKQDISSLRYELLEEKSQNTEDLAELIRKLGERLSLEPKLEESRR

For experiment [11] the target is unchanged. Kind of experiment: activation of mouse TRPC6 channel, confirmation, selectivity assay for TRPC4 activator project, cell-based, HEK293, membrane potential dye, duplicate (AID 434950). Particulars: HEK293 TRPC6, membrane potential fluorescence, at 10 µM; active compounds read high.
For experiment [12] the target is unchanged. Kind of experiment: TRPC6 potentiation by TRPC4 potentiator hits, confirmation, selectivity assay for TRPC4 potentiator project, HEK293 cells, membrane potential dye, duplicate (AID 434952;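 active = compound raising the membrane signal above positive-control mean plus 3 SD in both repeats, and a primary screen hit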). The note with it: HEK293 TRPC6, membrane potential dye fluorescence, at 10 µM, maximal acetylcholine added after compound; active compounds read high.
Experiment [13] has as its target Short transient receptor potential channel 4 (Mus musculus) (UniProt Q9QUQ5). Description: calcium flux activators in TRPC4/5HT1a cells, counter-screen for TRPC4 activator project, cell-based, second counter screen, HEK293 TRPC4/5HT1a, Fluo-4 (AID 434977;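 active = calcium signal rise above buffer-control mean plus 5 SD in both duplicates, and also a hit in the primary screen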). The note with it: Fluo-4 calcium flux, at 10 µM; active compounds read high.
A short description of experiment [14]: calcium flux inhibitors in TRPC4/5HT1a cells, confirmation, counter-screen for TRPC4 inhibitor project, cell-based, second counter screen, HEK293 TRPC4/5HT1a, Fluo-4 (AID 434978;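 active = primary screen active whose calcium signal fell more than 3 SD beyond the full-serotonin control mean in both duplicate plates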;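 for outcome: serotonin given first at submaximal then at maximal dose after compound preincubation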). Particulars: Fluo-4 calcium flux, at 10 µM, serotonin added to trigger calcium flux; active compounds read high.
Experiment [15] relates to TRPC4 (mouse), co-expressed with 5HT1a in HEK293. Description: calcium flux potentiators in TRPC4/5HT1a cells, confirmation, counter-screen for TRPC4 potentiator project, cell-based, second counter screen, HEK293 TRPC4/5HT1a, Fluo-4 (AID 434979;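 active = signal rise over 3 SD above mean of control wells given weak agonist, in both repeats and first screen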). Particulars: Fluo-4 calcium flux, at 10 µM, serotonin added at its EC20 dose; active compounds read high.
Experiment [16] can be described thus: calcium flux activation in mu-opioid HEK293 cells, confirmation, counter-screen for TRPC4 activator project, cell-based, HEK293 mu-opioid receptor line (AID 449723;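 active = hit in primary screen, with calcium signal over 5 SD above buffer well mean in both duplicates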;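 note: counter screen cells carry the mu-opioid receptor alone and lack TRPC4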). The note with it: Fluo-4 calcium fluorescence, at 10 µM; active compounds read high.
Experiment [17] in a line: calcium flux enhancement in mu-opioid HEK293 cells, confirmation, counter-screen for TRPC4 allosteric potentiator project, cell-based, HEK293 mu-opioid receptor line (AID 449724;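 active = calcium signal rise more than 3 SD above the low-dose agonist control mean, in both duplicate plates and the primary screen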;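 note: HEK293 cells carrying mu-opioid receptor only with no TRPC4 channel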). Particulars: Fluo-4 calcium flux, at 10 µM, compound added before EC20 DAMGO stimulus; active compounds read high.

As for `Fc1ccc(CN2C3=NCCCN3c3ccccc32)cc1`, the outcome in experiment [1], in [2], in experiment [3], in experiment [4], in experiment [5] and in experiment [6] was inactive. Moreover, the outcome in experiment [7], in [8], in experiment [9], in experiment [10], in experiment [11] and in [12] was inactive. The result in experiment [13], in [14], in [15], in experiment [16] and in experiment [17] was inactive.

As for `Cc1cc2cc(CN(Cc3cccs3)C(=S)NCc3ccco3)c(=O)[nH]c2cc1C`, the result in [1], in [2], in experiment [3], in [4], in experiment [5] and in experiment [6] was inactive. Further, the result in [7], in experiment [8], in experiment [9], in experiment [10], in [11] and in [12] was inactive. For the same molecule, the outcome in [13], in [14], in [15], in experiment [16] and in [17] was inactive.

Take `CN(Cc1ccccc1)C(=O)c1oc(=O)c2ccccc2c1-c1ccccc1`: the result in experiment [1], in experiment [2], in [3], in [4], in experiment [5] and in experiment [6] was inactive. Further, the outcome in [7], in experiment [8], in [9], in experiment [10], in [11] and in experiment [12] was inactive. In addition, the result in [13], in [14], in [16] and in experiment [17] was inactive. Besides, the potentiation in [15] was 9.58% (active).

With `CCOC(=O)c1ccc(NC(=S)N2CCSC2c2ccc(Cl)cc2)cc1` (stereo not given), the result in experiment [1], in experiment [2], in experiment [3], in experiment [5], in [6] and in [7] was inactive. The result in experiment [8], in experiment [9], in experiment [10], in experiment [11], in [12] and in experiment [13] was inactive. The result in experiment [14], in experiment [16] and in experiment [17] was inactive. In addition, the potentiation was 21% (active) in experiment [4] and 26.4% (active) in experiment [15].

In the case of `CCOc1ccc(NS(=O)(=O)c2ccc(NC(=S)NC(=O)CC(C)C)cc2)cc1`, the outcome in experiment [1], in experiment [2], in experiment [3], in [5], in [6] and in experiment [7] was inactive. Further, the outcome in experiment [8], in experiment [9], in [10], in [11], in experiment [12] and in [13] was inactive. In addition, the outcome in [14], in [16] and in experiment [17] was inactive. The potentiation is 15% (active) in [4] and 6.51% (active) in experiment [15].

Take `CCN(CC)c1ccc(/C=N/NC(=O)CNC(=O)c2ccccn2)cc1`: the outcome in experiment [1], in experiment [2], in experiment [3], in experiment [4], in [5] and in experiment [6] was inactive. Also, the result in experiment [7], in experiment [8], in [9], in experiment [10], in experiment [11] and in experiment [12] was inactive. Further, the result in experiment [13], in experiment [14], in [15], in experiment [16] and in experiment [17] was inactive.

Consider `CCN1CCN(Cc2nc3c(c(=O)[nH]c(=O)n3C)n2Cc2ccccc2Cl)CC1`, for which the result in experiment [1], in experiment [2], in experiment [3], in experiment [5], in [6] and in [7] was inactive. Also, the outcome in experiment [8], in experiment [9], in experiment [10], in experiment [11], in experiment [12] and in experiment [13] was inactive. Also, the outcome in [14], in experiment [16] and in [17] was inactive. Also, the potentiation in experiment [4] was 12% (active); in experiment [15], 19% (active).

Regarding `Cc1ccc(-c2ccc3c(c2)S(=O)(=O)c2ccccc2C3=O)cc1`, the result in experiment [1], in [2], in [3], in experiment [4], in experiment [5] and in experiment [6] was inactive. The outcome in [7], in [8], in experiment [9], in experiment [10], in experiment [11] and in experiment [12] was inactive. Further, the result in experiment [13], in experiment [14], in [15], in experiment [16] and in [17] was inactive.

In the case of `CCCCN1C(=O)C(=O)N(CC(=O)Nc2cc(OCC)c(N3CCOCC3)cc2OCC)C1=O`, the result in experiment [1], in experiment [2], in experiment [3], in experiment [4], in experiment [5] and in [6] was inactive. The outcome in experiment [7], in experiment [8], in [9], in [10], in experiment [11] and in experiment [12] was inactive. Moreover, the outcome in experiment [13], in experiment [14], in experiment [15], in experiment [16] and in experiment [17] was inactive.

Turning to `NC(=O)C(c1cccc(Cl)c1)c1ncc(C(F)(F)F)cc1Cl` (stereo not given), the result in [1], in experiment [2], in experiment [3], in experiment [4], in [5] and in experiment [6] was inactive. Moreover, the outcome in experiment [7], in [8], in experiment [9], in experiment [10], in [11] and in experiment [12] was inactive. Moreover, the result in [13], in [14], in experiment [16] and in [17] was inactive. For the same molecule, the potentiation in experiment [15] is 7.72% (active).

For the molecule `N=c1c2c(n(Cc3ccc(Br)cc3)c3c1CCC3)CCCC2`, the outcome in [1], in experiment [2], in [3], in experiment [4], in [5] and in [6] was inactive. For the same molecule, the result in experiment [7], in experiment [8], in experiment [9], in experiment [10], in [11] and in [12] was inactive. Further, the result in experiment [13], in experiment [14], in experiment [15], in [16] and in experiment [17] was inactive.

With `CCn1c(C)nc2cc(C(=O)N/N=C/c3cccc(O)c3O)ccc21`, the result in [1], in [2], in experiment [5], in experiment [6], in [7] and in experiment [8] was inactive. Besides, the outcome in [9], in [10], in experiment [11], in experiment [12], in [13] and in [14] was inactive. For the same molecule, the result in experiment [16] and in [17] was inactive. Besides, the values for the potentiation in experiment [3], in experiment [4] and in experiment [15] were 79% (active), 50% (active) and 23% (active), respectively.

On to `CC1CCCCC1NC(=O)c1cc2ccccc2o1` (stereo not given), for which the outcome in [1], in experiment [2], in experiment [3], in experiment [5], in [6] and in [7] was inactive. Moreover, the outcome in experiment [8], in [9], in [10], in [11], in experiment [12] and in [13] was inactive. Also, the result in experiment [14], in [16] and in experiment [17] was inactive. In addition, the potentiation in experiment [4] was 46% (active); in experiment [15], 42.2% (active).

As for `CCOC(=O)COc1cc(-n2c(=S)[nH]c3ccccc3c2=O)c(Cl)cc1Cl`, the outcome in experiment [1], in experiment [2], in [5], in experiment [6], in [7] and in experiment [8] was inactive. In addition, the outcome in experiment [9], in [10], in experiment [11], in experiment [12], in [13] and in experiment [14] was inactive. Besides, the outcome in [15], in experiment [16] and in experiment [17] was inactive. Further, the potentiation is 8% (active) in [3] and 21% (active) in [4].

As to `Cc1cc(/C=N/NC(=O)c2cccc([N+](=O)[O-])c2)c(C)n1-c1ccc(Cl)cc1Cl`, the outcome in experiment [1], in experiment [2], in [3], in experiment [4], in experiment [7] and in experiment [8] was inactive. The outcome in experiment [9], in [10], in [11], in [12], in experiment [13] and in experiment [15] was inactive. In addition, the result in [16] and in experiment [17] was inactive. Besides, the inhibition was 88% (active) in experiment [5], 58% (active) in experiment [6] and 35.8% (active) in [14].
